Measured values from PubChem BioAssay (Tox21).
Values joined by “and” are separate entries in the source; they are usually repeats but may differ in a detail not shown here. Equal entries are not always repeated. Records with an inconclusive call do not appear. Where a call stands in place of a potency, no number is given. Where a structure was tested more than once in an assay, its records may differ in their call. Active and inactive are the calls of the source. Unless noted, calls follow the shape of the dose curve; as a rule, active = well fitted curve in the direction sought with a large enough effect in the repeat runs; inconclusive = weak or mixed curves; inactive = no such curve, though single readings can be large; an effect the other way counts as inactive or inconclusive.

What was measured:
[1] = qHTS assay to identify aromatase inhibitors - cell viability counter screen (AID 743084);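 also: cells stimulated with testosterone during compound exposure; nearly all actives have a fitted effect of over 55% in size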; also: potency is read from the fitted curve at half-maximal effect
[2] = qHTS assay to identify small molecule that activate the aryl hydrocarbon receptor (AhR) signaling pathway - cell viability counter screen (AID 743086); also: nearly all actives have a fitted effect of over 45% in size; also: potency is read from the fitted curve at half-maximal effect
Summary of the method: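 HepG2-AhR-luc (HG2L7.5c1) cells, 4000/well, were preincubated 5 h at 37C, exposed to compound in qHTS format for 24 hr at 37C, then given CellTiter-Fluor for 30 min; viability was read as fluorescence in the reporter wells.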

[3] = target: Peroxisome proliferator-activated receptor gamma (Homo sapiens) (UniProt P37231); assay: qHTS assay to identify small molecule agonists of the peroxisome proliferator-activated receptor gamma (PPARg) signaling pathway (AID 743094; active = well fitted activation curve with a large enough effect in the signal ratio in the repeat runs, not every such curve was filed as active; the % refers to the signal ratio; also: potency is read from the fitted curve at half-maximal effect)
Peroxisome proliferator-activated receptor gamma (Homo sapiens), sequence (P37231 whole entry, looked up): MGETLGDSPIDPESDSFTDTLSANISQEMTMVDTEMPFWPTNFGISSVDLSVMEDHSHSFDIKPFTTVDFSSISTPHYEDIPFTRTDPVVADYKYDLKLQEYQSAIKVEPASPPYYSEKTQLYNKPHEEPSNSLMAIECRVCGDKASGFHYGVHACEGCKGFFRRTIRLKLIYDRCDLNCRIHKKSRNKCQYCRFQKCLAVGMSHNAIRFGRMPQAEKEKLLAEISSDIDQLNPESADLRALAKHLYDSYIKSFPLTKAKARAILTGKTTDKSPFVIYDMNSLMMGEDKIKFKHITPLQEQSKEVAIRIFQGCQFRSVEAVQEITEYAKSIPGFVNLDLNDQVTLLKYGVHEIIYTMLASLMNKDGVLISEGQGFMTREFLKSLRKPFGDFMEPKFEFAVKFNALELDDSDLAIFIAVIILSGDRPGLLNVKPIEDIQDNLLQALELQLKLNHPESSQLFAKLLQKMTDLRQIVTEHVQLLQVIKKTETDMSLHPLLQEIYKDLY
Summary of the method: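 Quantitative HTS agonist mode: stable HEK293H line with UAS-beta-lactamase reporter under PPARg control, 17 h compound exposure at 37C, fluorescence after 1 h FRET substrate loading at room temperature.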

[4] = target: Peroxisome proliferator-activated receptor gamma (Homo sapiens) (UniProt P37231); assay: qHTS assay to identify small molecule antagonists of the peroxisome proliferator-activated receptor gamma (PPARg) signaling pathway (AID 743191; calls by dose curve; also: nearly all actives have a fitted effect of over 30% in size; also: potency is read from the fitted curve at half-maximal effect)
Summary of the method: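 GeneBLAzer PPARg UAS-bla HEK293H cells carrying a UAS-driven beta-lactamase reporter were plated at 3000 cells/well, preincubated 5 h at 37C, then given compound for 17 h at 37C; LiveBLAzer B/G FRET substrate was read after 1 h at room temperature.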

[5] = qHTS assay to identify small molecule antagonists of the peroxisome proliferator-activated receptor gamma (PPARg) signaling pathway - cell viability counter screen (AID 743194); details: Potency: co-treated with 50 nM rosiglitazone; also: nearly all actives have a fitted effect of over 55% in size; also: potency is read from the fitted curve at half-maximal effect
Summary of the method: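 PPARg-UAS-bla HEK293H cells were plated, rested 5 h at 37 C, then treated with compounds plus rosiglitazone (50 nM final) for 17 h at 37 C; viability was then read by CellTiter-Glo luminescence after 30 min at room temperature.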

[6] = qHTS assay for small molecule agonists of the antioxidant response element (ARE) signaling pathway (AID 743202; active = well fitted activation curve with a large enough effect in the signal ratio in the repeat runs, not every such curve was filed as active; the % refers to the signal ratio; also: potency is read from the fitted curve at half-maximal effect)
Summary of the method: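 Compounds delivered in DMSO to ARE-bla HepG2 cells (2,000 cells/well, pre-incubated 5 h) and left 16 h at 37 C. LiveBLAzer B/G FRET substrate then added for 2 h at RT before fluorescence reading.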

[7] = qHTS assay for small molecule agonists of the antioxidant response element (ARE) signaling pathway - cell viability counter screen (AID 743203; calls by dose curve; also: nearly all actives have a fitted effect of over 55% in size; also: potency is read from the fitted curve at half-maximal effect)
Summary of the method: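 Seeded at 2,000 cells/well, ARE-bla HepG2 cells were incubated 5 hrs before compound addition. After 16 hrs of treatment at 37C with 5% CO2, CellTiter-Glo reagent was added and luminescence read 30 min later.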

[8] = qHTS assay for small molecule activators of the heat shock response signaling pathway - cell viability counter screen (AID 743209); also: nearly all actives have a fitted effect of over 50% in size; also: potency is read from the fitted curve at half-maximal effect
Summary of the method: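 First, HSE-bla HeLa cells were seeded at 1500 cells/well and kept overnight at 37 C. Next, compounds were pinned in and incubated 5 h. After the FRET substrate step, CellTiter-Glo was added and luminescence read 30 min later.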

[9] = target: Aryl hydrocarbon receptor (Homo sapiens) (UniProt P35869); assay: qHTS assay to identify small molecule that activate the aryl hydrocarbon receptor (AhR) signaling pathway (AID 743085); also: nearly all actives have a fitted effect of over 15% in size; also: potency is read from the fitted curve at half-maximal effect;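 as to activation: HG2L7.5c1 human HepG2 liver cells with stably integrated DRE-driven firefly reporter; series mostly up to about 70 µM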
Aryl hydrocarbon receptor (Homo sapiens), sequence (P35869 whole entry, looked up): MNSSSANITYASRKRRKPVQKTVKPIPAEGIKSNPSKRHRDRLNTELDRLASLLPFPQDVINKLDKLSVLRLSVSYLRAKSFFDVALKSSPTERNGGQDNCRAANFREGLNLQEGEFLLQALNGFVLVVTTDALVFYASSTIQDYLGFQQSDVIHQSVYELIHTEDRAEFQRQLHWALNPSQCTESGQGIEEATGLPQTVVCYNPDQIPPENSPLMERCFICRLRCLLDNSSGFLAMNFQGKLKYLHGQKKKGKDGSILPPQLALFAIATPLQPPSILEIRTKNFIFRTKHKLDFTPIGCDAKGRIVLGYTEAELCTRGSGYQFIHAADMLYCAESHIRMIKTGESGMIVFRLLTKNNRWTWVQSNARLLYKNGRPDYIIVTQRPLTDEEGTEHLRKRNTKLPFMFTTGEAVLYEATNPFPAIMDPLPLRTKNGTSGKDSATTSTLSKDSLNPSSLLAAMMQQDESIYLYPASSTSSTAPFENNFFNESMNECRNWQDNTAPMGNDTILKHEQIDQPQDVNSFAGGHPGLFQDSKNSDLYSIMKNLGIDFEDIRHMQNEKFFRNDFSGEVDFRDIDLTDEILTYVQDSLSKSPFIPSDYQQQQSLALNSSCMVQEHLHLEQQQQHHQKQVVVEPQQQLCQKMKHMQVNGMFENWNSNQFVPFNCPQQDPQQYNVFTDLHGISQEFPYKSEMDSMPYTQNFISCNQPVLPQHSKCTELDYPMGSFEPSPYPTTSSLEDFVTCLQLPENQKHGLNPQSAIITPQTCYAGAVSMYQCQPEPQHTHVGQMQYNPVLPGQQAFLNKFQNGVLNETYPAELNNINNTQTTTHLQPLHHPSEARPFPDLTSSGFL
Summary of the method: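 HepG2 cells stably carrying a 20-DRE firefly luciferase reporter (HG2L7.5c1) treated with compound for 24 hr at 37C. Luciferase read by ONE-Glo luminescence, with CellTiter-Fluor viability read first.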

[10] = qHTS assay for small molecule activators of the heat shock response signaling pathway (AID 743210; active = well fitted activation curve with a large enough effect in the signal ratio in the repeat runs, with a control signal flat, not every such curve was filed as active; the % refers to the signal ratio;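 also: HeLa cells with beta-lactamase reporter driven by heat shock elements; series mostly up to about 63 µM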)
Summary of the method: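 Reporter gene assay: HeLa cells stably bearing an HSE-bla construct, compound treatment 5 h at 37 C, LiveBLAzer substrate 2.5 h at RT, fluorescence intensity.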

| Structure (SMILES) | Potency [1] | Potency [2] | Potency [3] | Potency [4] | Potency [5] | Potency [6] | Potency [7] | Potency [8] | Potency [9] | Potency [10] |
| --- | --- | --- | --- | --- | --- | --- | --- | --- | --- | --- |
| CCCSP(=S)(OCC)Oc1ccc(SC)cc1 (configuration not stated) | inactive | inactive | inactive | inactive | inactive | inactive | inactive | inactive |  |  |
| O=C(O)c1cc(I)cc(I)c1I | inactive | inactive |  |  | inactive |  | inactive | inactive | inactive | inactive |
| C=CCN1C[C@H](C)N([C@H](c2ccc(C(=O)N(CC)CC)cc2)c2cccc(OC)c2)C[C@H]1C | inactive | inactive |  | inactive | inactive |  | inactive | inactive | inactive | inactive |
| C#C[C@]1(O)CC[C@H]2[C@@H]3CCC4=CC(=O)CCC4=C3C=C[C@@]21CC | inactive | inactive |  |  | inactive |  | inactive | inactive | inactive | inactive |
| O=C(O)C(F)(F)C(F)(F)C(F)(F)C(F)(F)C(F)(F)C(F)(F)C(F)(F)C(F)(F)F | inactive | inactive |  |  | inactive | 6.86 µM (active) | 61.1 µM (active) | inactive | inactive |  |
| Clc1ccc(Cl)c(Cl)c1 | inactive | inactive |  |  | inactive |  | inactive | inactive | inactive |  |
| [Cl-].[Cl-].[Hg+2] | 10.6 µM (active) and 1.08 µM (active) and 12.2 µM (active) | 6.08 µM (active) and 54.5 µM (active) |  |  | 21.8 µM (active) and 21.9 µM (active) |  | 19.2 µM (active) and 12.2 µM (active) | 3.87 µM (active) and 30.9 µM (active) | inactive |  |
| CC(Oc1cc(Cl)c(Cl)cc1Cl)C(=O)O (configuration not stated) | inactive | inactive |  |  | inactive |  | inactive | inactive | inactive | inactive |
| CC(C)(C)c1ccc(CCOc2ncnc3ccccc23)cc1 | inactive | inactive |  |  | inactive | inactive | inactive | inactive | inactive | inactive |
| O=C(CCl)CCl | 15.4 µM (active) | inactive |  |  | 21.9 µM (active) | 14.2 µM (active) | 19.3 µM (active) | inactive and 12.3 µM (active) | inactive | inactive |
| O=C=NC1CCCCC1 | inactive | inactive | inactive |  |  | inactive | inactive | inactive | 54.6 µM (active) | inactive |
| O=C(O)C(O)C(O)C(=O)O (configuration not stated) | inactive | inactive |  |  | inactive | inactive | inactive | inactive | inactive |  |
| O=P(OCC(Br)CBr)(OCC(Br)CBr)OCC(Br)CBr (configuration not stated) | inactive |  |  | 44.2 µM (active) |  |  | 36.6 µM (active) | inactive | inactive |  |
| CCCCNC(=O)OCC#CI | 6.08 µM (active) and 17.2 µM (active) | inactive |  |  |  |  | 21.7 µM (active) | inactive | inactive |  |
| C=CCc1ccccc1O | inactive | inactive |  |  | inactive |  | inactive | inactive | inactive | inactive |
| O=C(Cc1ccccc1)c1ccccc1 | inactive | inactive |  |  | inactive | inactive | inactive | inactive | inactive | inactive |
| CCCCCCCCCCCCN(C)C | inactive | inactive | inactive |  |  |  | inactive | inactive | inactive | inactive |
| C[CH2][Hg][S]c1ccccc1C(=O)O | 5.96 µM (active) and 1.09 µM (active) | 16.8 µM (active) and 6.86 µM (active) |  |  | 2.45 µM (active) and 8.41 µM (active) |  | 1.72 µM (active) and 5.96 µM (active) | 19.5 µM (active) and 15 µM (active) | inactive |  |
| C[C@]12C=CC3=C4CCC(=O)C=C4CC[C@H]3[C@@H]1CC[C@@H]2O | inactive | inactive |  |  | inactive | 6.07 µM (active) | inactive | inactive | inactive |  |
| COP(=O)(OC)OC(Br)C(Cl)(Cl)Br (configuration not stated) | 48.6 µM (active) | inactive | 54.9 µM (active) |  |  | 19.4 µM (active) and 9.69 µM (active) | inactive | inactive | inactive | inactive |
| COc1cc(C[C@@H](C)N)c(OC)cc1Br | inactive |  |  | inactive | inactive |  | inactive | inactive | inactive | inactive |
| Cc1ncc(C[n+]2csc(CCO)c2C)c(N)n1 | inactive | inactive |  |  | inactive | inactive | inactive | inactive | inactive |  |
| CN(C)C(=O)Nc1cccc(OC(=O)NC(C)(C)C)c1 | inactive | inactive | inactive |  |  |  | inactive | inactive | inactive | inactive |
| CCOc1cccc(C2(N3CCN(c4ccccc4)CC3)CCC(C)CC2)c1 (configuration not stated) | inactive | inactive | inactive | inactive | inactive | inactive | inactive | inactive |  |  |

| Structure (SMILES) | Potency [1] | Potency [2] | Potency [3] | Potency [4] | Potency [5] | Potency [6] | Potency [7] | Potency [8] | Potency [9] | Potency [10] |
| --- | --- | --- | --- | --- | --- | --- | --- | --- | --- | --- |
| C[C@H]1[C@@H]2Cc3ccc(O)cc3[C@@]1(C)CCN2C | inactive | inactive |  |  | inactive |  | inactive | inactive | inactive | inactive |
| CCC(C)Cl (configuration not stated) | inactive | inactive | inactive | inactive | inactive | inactive | inactive | inactive |  | inactive |
| O=C(NC(=O)c1cc(F)c(F)cc1Cl)Nc1cc(F)ccc1N1CCC(C(=O)O)CC1 | inactive | inactive |  | 1.9 µM (active) |  | inactive | inactive | inactive | inactive | inactive |
| Cc1cccc(C)c1NC1=NCCCS1 | inactive | inactive |  |  | inactive |  | inactive | inactive | inactive | inactive |
| C=CC(C)(CCC=C(C)C)OC(=O)c1ccccc1N (configuration not stated) | inactive | inactive |  |  | inactive | inactive | inactive | inactive | inactive | inactive |
| CN(C)c1ccc(N=O)cc1 | 6.13 µM (active) and 15.4 µM (active) | 61.3 µM (active) and 68.6 µM (active) |  |  | 49.1 µM (active) and 34.7 µM (active) |  | inactive and 54.5 µM (active) | 3.9 µM (active) and 5.49 µM (active) | 21.8 µM (active) and 21.7 µM (active) |  |
| C[N+](C)(C)CCOC(=O)C(O)(c1ccccc1)c1ccccc1 | inactive | inactive |  |  | inactive |  | inactive | inactive | inactive | inactive |
| CC1(C)[C@H](C(=O)O[C@H](C#N)c2cccc(Oc3ccccc3)c2)[C@@H]1C=C(Br)Br | inactive | inactive |  |  | inactive |  | inactive | inactive | inactive |  |
| CCCCC#N | inactive | inactive |  |  | inactive | inactive | inactive | inactive | inactive | inactive |
| COC(=O)C1(O)c2ccccc2-c2ccccc21 | inactive | inactive |  |  | inactive |  | inactive | inactive | inactive |  |
| CCCCCCCCCCCC[N+](C)(C)CCOc1ccccc1 | 26.6 µM (active) and 27.3 µM (active) | 68.6 µM (active) |  |  | 21.9 µM (active) and 13.3 µM (active) |  | 30.6 µM (active) and 29.8 µM (active) | 34.7 µM (active) | inactive |  |
| Cc1ccc2c(C)cccc2c1 | inactive | inactive |  | inactive | inactive |  | inactive | inactive | inactive | inactive |
| COc1ccc(C(=O)c2c(C)n(CCN3CCOCC3)c3ccccc23)cc1 | inactive | inactive | inactive |  | inactive | inactive | inactive | inactive |  | inactive |
| CC(CC(C(N)=O)(c1ccccc1)c1ccccc1)N(C)C (configuration not stated) |  |  |  | inactive | inactive |  | inactive | inactive |  | inactive |
| Nc1ccccc1C(=O)OCC(O)CO (configuration not stated) |  |  |  |  | inactive | inactive | inactive | inactive |  | inactive |
| CCCN(CCC)C(=O)Cc1c(-c2ccc(Cl)cc2)nc2ccc(Cl)cn12 | inactive | inactive | inactive |  | inactive |  | inactive | inactive |  | inactive |
| C=CCc1ccc(OC(=O)Cc2ccccc2)c(OC)c1 | inactive | inactive | inactive |  | inactive | inactive | inactive | inactive |  | inactive |
| CN1C[C@H](C(=O)N[C@]2(C)O[C@@]3(O)[C@@H]4CCCN4C(=O)[C@H](Cc4ccccc4)N3C2=O)C=C2c3cccc4[nH]cc(c34)C[C@H]21 | inactive | 21.8 µM (active) and inactive | inactive | 43.8 µM (active) and inactive | inactive |  | inactive | inactive |  |  |
| CCCCCCCCP(=O)(O)O | inactive | inactive |  |  | inactive |  | inactive | inactive |  | inactive |
| O=C(O)CCCOc1ccc(Cl)cc1Cl |  | inactive |  |  | inactive | inactive | inactive and 27.8 µM (active) | inactive |  | inactive |
| CC(C)(C)NCC(O)c1cc(Cl)c(N)c(C(F)(F)F)c1 (configuration not stated) |  |  | inactive | inactive | inactive | inactive | inactive | inactive | inactive | inactive |
| COc1ccc2c(c1OC)C(=O)O[C@H]2[C@@H]1c2cc3c(cc2CCN1C)OCO3 | inactive | inactive | inactive | inactive | inactive | inactive | inactive | inactive |  | inactive |
| CCCCCCCCCCCCCCCl | inactive | inactive | inactive |  | inactive | inactive | inactive | inactive |  | inactive |
